15 sequences from the OligoGym collection can be followed below.
Also: reference of the scale not given here.

This assay concerns the target FGFR1. The experiment in a line: pooled miR-30 sensor sort-seq; sequence = guide strand. Particulars: shRNA.
With TTGTAGACGATGACCGACCCCA, the sensor-assay potency score (higher = more potent) is -0.237.

In the case of TTCATCATCTCCATTTCTGAGA, the sensor-assay potency score (higher = more potent) was -0.548.

TTTTAATATATAGCAACTGATG: the sensor-assay potency score (higher = more potent) was -1.31.

On to TTCTTTTCCATCTTTTCTGGGG, for which the sensor-assay potency score (higher = more potent) is -0.274.

TCATTCTCCACAATGCAGGTGT yielded a sensor-assay potency score (higher = more potent) of 0.557.

Take TTGTGCACAGCCATCTGGCTGT: the sensor-assay potency score (higher = more potent) is -0.135.

TCTCGGTGTATGCACTTCTTGG displayed a sensor-assay potency score (higher = more potent) of -1.66.

TTTTATAGTAGTCGATGTGGTG: the sensor-assay potency score (higher = more potent) was -0.492.

In turn, TAGCGGTGCAGAGTGTGGCTGT had a sensor-assay potency score (higher = more potent) of -0.244.

With TTGTCGGTGGTATTAACTCCAG, the sensor-assay potency score (higher = more potent) is -1.38.

In the case of ATCATGTACAGCTCGTTGGTGC, the sensor-assay potency score (higher = more potent) is -0.372.

For TGAACTTCACTGTCTTGGCAGC, the sensor-assay potency score (higher = more potent) was -0.906.

For the sequence TTACACATGAACTCCACGTTGC, the sensor-assay potency score (higher = more potent) turned out to be 0.903.

Regarding TCTGTCACCAGGACATTCCTGG, the sensor-assay potency score (higher = more potent) is 0.104.

The sequence TGTAGCAGTATTCCAGCCCTGG returned a sensor-assay potency score (higher = more potent) of -0.142.
